Laboratory results taken from PubChem BioAssay AID686979 (National Center for Advancing Translational Sciences (NCATS), 2013).
The campaign covered roughly 420,000 compounds. About 50,000 (12%) were called active. Not shown: some 26% with an inconclusive outcome. Calls come from the whole dose curve; as a rule, active = well fitted inhibition curve with a large enough effect; inconclusive = small, poorly fitted or top-dose-only effect; inactive = flat fitted curve, though single readings scatter. Only a selection was taken, and actives are over-represented in it overall.

Experiment: qHTS for Inhibitors of human tyrosyl-DNA phosphodiesterase 1 (TDP1): qHTS in cells in presence of CPT; note: nearly all actives have a fitted effect of over 55% in size
Conditions: chicken DT40 Tdp1-/-;hTDP1 cells + 20 nM CPT, ATP luminescence, 48 h; series mostly up to 46.2 µM; activity change, negative = growth inhibition: at the top concentration
Summary of the method: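 Cell growth measured by CellTiter-Glo luminescence after a minimum 48 h, 37 C compound exposure with 20 nM CPT in Tdp1-knockout DT40 cells stably expressing hTDP1, seeded 400/well; qHTS titration format.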
% is set by controls: 0 for no effect and ±100 for the full control effect; potency is the fitted concentration of half-maximal effect.

| SMILES | activity change, negative = growth inhibition | Potency |
| --- | --- | --- |
| COc1ccc(OC)c(-n2nnc3c(sc4nc(C)c(Br)c(C)c43)c2=O)c1 | -1.52% (inactive) |  |
| COc1ccc(Cn2c(=O)cc(C)[nH]c2=S)cc1 | 5.33% (inactive) |  |
| N=c1n(Cc2ccc(Cl)cc2)c2ccccc2n1CC(O)c1ccco1 (configuration not stated) |  | 7.31 µM (active) |
| CCOc1ccc(-c2ccc(SCC(=O)N3CCOCC3)nn2)cc1 | -7.39% (inactive) |  |
| CCCN1C(=O)C(O)(CC(=O)c2ccc(CC)cc2)c2cc(Br)ccc21 (configuration not stated) |  | 7.31 µM (active) |
| CC(C)c1ccc(NS(=O)(=O)c2cn(C)c(=O)n(C)c2=O)cc1 | -8.08% (inactive) |  |
| CN1CCN(S(=O)(=O)c2cccc(C(=O)Nc3sccc3C#N)c2)CC1 | -11.2% (inactive) |  |
| COc1cc(OC)cc(C(=O)NNC(=O)CNC(=O)c2ccc(Br)o2)c1 | 21.2% (inactive) |  |
| Cc1ccsc1/C=N/NC(=O)Cc1cc(=O)[nH][nH]1 | -6.7% (inactive) |  |
| CCCSc1nsc(N)n1 | -14.7% (inactive) |  |
| CC(=O)c1ccc(N2CCN(CC(=O)Nc3ccccc3N3CCOCC3)CC2)cc1 |  | 14.6 µM (active) |
| CCOc1cc(NS(=O)(=O)c2ccc(OC)cc2)c(OCC)cc1NC(C)=O | -0.871% (inactive) |  |
| COc1ccc(N2CCN(c3nc(-c4ccccc4F)nc4ccccc34)CC2)cc1 |  | 20.6 µM (active) |
| CC(C)(C)NC(=O)NC(=O)COC(=O)C1(C)CC1(Cl)Cl (configuration not stated) | -3.94% (inactive) |  |
| CCS(=O)(=O)Nc1cc(C(=O)N2C[C@@H](C)O[C@@H](C)C2)c2c(c1)nc(-c1ccccc1)n2C | 0.659% (inactive) |  |
| CC[C@]12c3[nH]c4ccc(Cl)cc4c3CCN1C(=O)[C@@H](CC(=O)NCCCOC)C[C@@H]2C(=O)N1CCN(C(=O)c2ccco2)CC1 | -26.2% (inactive) |  |
| Cc1nnc(SCC(=O)N/N=C/c2cn(-c3ccccc3)nc2-c2ccc(F)cc2)n1-c1ccccc1 | -12.7% (inactive) |  |
| COCCSc1nnc(NC(=O)c2cc(OC)c(OC)cc2[N+](=O)[O-])s1 | -7.44% (inactive) |  |
| Cc1ccc(S(=O)(=O)NCCC(=O)NNC(=O)C2COc3ccccc3O2)cc1 (configuration not stated) | -4.14% (inactive) |  |
| CCC(CC)NC(=O)CSc1nnc(-c2c[nH]c3ccccc23)o1 | -16.9% (inactive) |  |
| S=c1[nH]c(-c2cccs2)cn1-c1ccccc1 | -5.38% (inactive) |  |
| COc1cc(/C=C/C(=O)OCC(=O)Nc2cccc(Oc3ccccc3)c2)ccc1O | -24.9% (inactive) |  |
| COC(=O)CSC1=C(C#N)C(c2ccccc2OC)C(C(=O)OC)C(=O)N1 (configuration not stated) | 11.7% (inactive) |  |

| SMILES | activity change, negative = growth inhibition | Potency |
| --- | --- | --- |
| CCN(CC(=O)NCc1ccc(Cl)cc1)C(=O)c1c(C)noc1C | -1.41% (inactive) |  |
| O=C(NC(=S)NC1CCS(=O)(=O)C1)c1cccc([N+](=O)[O-])c1 (configuration not stated) | -1.95% (inactive) |  |
| CN(C(=O)c1ccccn1)c1nnc(-c2ccccn2)s1 | 3.28% (inactive) |  |
| O=C(Nc1nccs1)C1CCN(S(=O)(=O)c2ccc(Cl)c(C(F)(F)F)c2)CC1 | -10.5% (inactive) |  |
| COc1ccccc1Oc1ccc(N2CC(C(=O)OCC(=O)c3ccc(F)cc3)CC2=O)cc1 (configuration not stated) | -3.16% (inactive) |  |
| O=C(COC(=O)c1ccc(F)cc1)Nc1ccc2c(c1)OCO2 | -13.4% (inactive) |  |
| Cc1ccc(C)c(N2CCN(C(=O)CN3C(=O)COc4ccc(S(=O)(=O)N5CCCCCC5)cc43)CC2)c1 |  | 16.4 µM (active) |
| COc1ccc(SCc2cc(=O)c3ccc(C)c(C)c3[nH]2)cc1 | -29.1% (inactive) |  |
| Cc1ccc(C)c(S(=O)(=O)n2cnc3ccccc32)c1 | -2.59% (inactive) |  |
| O=C(OCCN=C1NS(=O)(=O)c2ccccc21)c1cccc([N+](=O)[O-])c1 | -30.4% (inactive) |  |
| COc1ccc(-c2noc(COc3ccc(Cl)c(C)c3)n2)cc1 | -10.7% (inactive) |  |
| Nc1[nH]c(C(=O)c2ccccc2)c(-c2ccc(Br)cc2)c1C(=O)NC1CC1 | -9.96% (inactive) |  |
| CCOC1=C2CN(S(=O)(=O)c3ccc(C)cc3)[C@H](c3cccs3)C[C@H]2[C@H]2C(=O)N(c3ccccc3)C(=O)[C@H]2C1 | -20.8% (inactive) |  |
| CN(C)c1ccc(C(CC(=O)O)C(=O)O)cc1 (configuration not stated) | -3.14% (inactive) |  |
| COc1ccc(CCN(C(=O)COc2ccccc2)c2nc(-c3ccccc3)cs2)cc1OC | -26.3% (inactive) |  |
| CCOc1ccc(C(C)C)cc1S(=O)(=O)n1nc(C)cc1C |  | 16.4 µM (active) |
| CC(=O)Nc1ccc(S(=O)(=O)N2CCC(C(=O)N[C@@H](Cc3ccccc3)C(=O)O)CC2)cc1 | -13.1% (inactive) |  |
| Cc1ccc(Cn2cc(CCC(=O)NCc3ccc(OC(C)C)cc3)c3ccccc32)cc1 |  | 23.1 µM (active) |
| Cc1cccc(C(=O)NCc2nnc(SC(C)C(=O)Nc3nnc(C)s3)n2C)c1 (configuration not stated) | -34.3% (inactive) |  |
| CC(=O)Nc1ccc(NC(=O)CSc2nnnn2C2CCCCC2)cc1 | -18.3% (inactive) |  |
| O=C(c1cnccn1)N1CCC2(CCCN(Cc3ccccc3)C2)CC1 | 20.2% (inactive) |  |
| COc1ccc(NC(=O)NNC(=O)COc2cc(C)c(Cl)c(C)c2)c(OC)c1 | -9.26% (inactive) |  |
| CCOc1ccc(NC(=O)CN(C)C(=O)Cc2sc(C)nc2-c2ccc(F)cc2)cc1OCC | -19% (inactive) |  |

| SMILES | activity change, negative = growth inhibition | Potency |
| --- | --- | --- |
| O=C1C(=O)N(c2ccccc2)C(c2ccccc2)C1c1ccccc1 (configuration not stated) | -1.33% (inactive) |  |
| CCn1c(SCc2cccc(C(=O)O)c2)nnc1-c1ccc(Cl)cc1 | 4.66% (inactive) |  |
| COc1ccc(C(CC(=O)c2ccccc2)S(=O)(=O)c2ccccc2)cc1 (configuration not stated) |  | 23.1 µM (active) |
| O=C(Nc1ccc2nc(SCC(=O)N3CCCc4ccccc43)sc2c1)c1ccc(Cl)cc1 |  | 5.17 µM (active) |
| O=C(CN(CC1CCCO1)C(=O)CNS(=O)(=O)c1ccc(F)cc1)NCc1ccco1 (configuration not stated) | 3.31% (inactive) |  |
| C=CCO/N=C/C1=C(O)C(C(=O)OC)C(C)(C)CC1=O (configuration not stated) | 3.24% (inactive) |  |
| COc1ccc(S(=O)(=O)N2CCCCCC2)cc1C(=O)N(C)Cc1cccc(OC)c1OC | -28.8% (inactive) |  |
| Cc1ccc(CN2CC(C(=O)NNC(=O)Cn3ccc(C(F)(F)F)n3)CC2=O)cc1 (configuration not stated) | 3.76% (inactive) |  |
| Cc1ccc2nc3c(cc(C(=O)NCCc4ccccc4)c(=N)n3CC3CCCO3)c(=O)n2c1 (configuration not stated) |  | 20.6 µM (active) |
| CC(NS(=O)(=O)c1ccc(Br)cc1)C(=O)NCC1CCCO1 (configuration not stated) | -1.17% (inactive) |  |
| C=CCNC(=S)/N=c1/ccccn1Cc1ccccc1 |  | 7.31 µM (active) |
| Cn1cccc1C(=O)OCC(=O)NCCc1ccccc1 | 6.72% (inactive) |  |
| CSc1ccccc1C(=O)OCC(=O)N1CCN(C(C)=O)CC1 | -0.484% (inactive) |  |
| c1ccc(Cc2cc[n+](Cc3ccccc3)cc2)cc1 |  | 23.1 µM (active) |
| CCCCC(=O)Nc1c2c(nn1-c1ccc([N+](=O)[O-])cc1)CS(=O)(=O)C2 | 1.47% (inactive) |  |
| COc1cccc(-c2cc3nc(NCc4ccccc4OC)n(C)c(=O)c3s2)c1 |  | 13 µM (active) |
| O=C(CN1C(=O)c2cccnc2Oc2ccc(Cl)cc21)NCCc1ccccc1 | -25.7% (inactive) |  |
| CO[C@H]1[C@@H]2C=CO[C@@H](O[C@H]3O[C@@H](CO)[C@H](O)[C@@H](O)[C@@H]3O)[C@@H]2[C@@]2(CO)O[C@@H]12 | -14.4% (inactive) |  |
| COc1cccc2c1CCC(NC(C)=O)C2=O (configuration not stated) | -24% (inactive) |  |
| O=C(NCC(=O)N1CCN(c2ccccc2O)CC1)c1ccc2ccccc2c1 |  | 18.4 µM (active) |
| CCC(C)Sc1nc2c(cnn2-c2ccc(F)cc2)c(=O)[nH]1 (configuration not stated) | -4.36% (inactive) |  |
